Experimental data reported in ChEMBL document CHEMBL3433997, “St. Jude Leishmania screening dataset” (2016).

Each molecule was assayed against Glucose transporter (Leishmania mexicana) (UniProt O61059) (assay: ST_JUDE_LEISH: Cytotoxicity at 2uM final concentration against transgenic Leishmania Mexicana promastigotes LmGT2 that are glucose transport deficient and complemented with the L. Mexicana glucose transporter 2. Activity is measured by DNA content using SYBR green in vitro).
Format: functional

| SMILES | inhibition [%] |
| --- | --- |
| CN(C)CCOc1cccc(-c2cnc(N)c(-c3nc4cc(S(C)(=O)=O)ccc4[nH]3)c2)c1 | 2.58 |
| c1ccc(COc2ccc(Nc3ncnc4cnc(-c5ccc(CN6CCCCC6)o5)cc34)cc2)cc1 | 2.99 |
| COc1ccc(NS(=O)(=O)c2ccc(C(=O)Nc3ccc(C(F)(F)F)cc3)cc2)cc1N1CCN(CC2CC2)CC1 | -7.4 |
| COc1ccccc1NC(=O)OC(COc1ccc(N)cc1)CN1CC=C(c2ccccc2)CC1 (centres undefined) | 0.98 |
| O=C(Nc1cc(C(F)(F)F)cc(C(F)(F)F)c1)N1CCC(CCN2CCC(c3c[nH]c4ccccc34)CC2)CC1 | 4.71 |
| Cc1ccc(C(CC(=O)Nc2nccs2)c2ccc(OC(C)C)cc2)cc1 (centres undefined) | -1.31 |
| O=C1CCCN1CCCNCc1cccc(-c2cccc(-c3nc4cc(C(F)(F)F)ccc4[nH]3)c2)c1 | 4.37 |
| CC(C)NCc1ccc(-c2ccc(NC(=O)c3cccc(C#N)c3)cc2)cc1 | -1 |
| NC1CCN(CCNCc2cccc(-c3ccc(-c4nc5cc(C(F)(F)F)ccc5[nH]4)cc3)c2)C1 (centres undefined) | 2.67 |
| CN1CCN(c2cc3c(cc2Cl)CCN3C(=O)Cc2ccc(NC(=O)Nc3cccc4ccccc34)cc2)CC1 | -1.64 |
| CCCCCN1CCCC1CNS(=O)(=O)c1cccc(C(=O)Nc2cccc(C#N)c2)c1 (centres undefined) | 3.88 |
| c1cc(CNCCc2ccncc2)cc(-c2ccc(-c3nc4ccccc4[nH]3)cc2)c1 | 0.79 |
| CCOc1cc(C)ccc1C1CCN(CCCCNC(=O)c2cccc(-c3ccc(C(F)(F)F)cc3)c2)CC1 | 2.69 |
| Cc1cc(F)ccc1Oc1nc(Nc2ccc(N3CCOCC3)c(F)c2)nc2c1S(=O)(=O)CCC2 | 2.35 |
| O=C(NCc1cccc2ccccc12)[C@@H]1CCCN1C(=O)c1ccc(O)c(-c2ccc(Cl)c(Cl)c2)c1 | 1.99 |
| Cc1nc(C)c(-c2ccc(Cl)cc2)c(O)c1I | 2.3 |
| O=S(=O)(Nc1ccc(CCN2CCC(N3CCCCC3)CC2)cc1)c1ccccc1C(F)(F)F | 11.3 |
| COc1ccc(F)cc1-c1ccccc1CNC(=O)c1cnn(-c2ccc([N+](=O)[O-])cc2)c1C(F)(F)F | 4.07 |
| COc1cc(Cc2cnc(N)nc2N)cc(OCCCC#N)c1OC | -1.3 |
| CN(CCCCNC(=O)/C=C/c1ccccc1)C1CC2(CCN(C(=O)OC(C)(C)C)CC2)c2ccccc21 (centres undefined) | 1.67 |

| SMILES | inhibition [%] |
| --- | --- |
| CCCc1ccc(-c2csc(NC(=O)c3ccc([N+](=O)[O-])o3)n2)cc1 | 37.8 |
| CN(C)CCC1CCCc2ccc(NC(=O)Nc3ccc(-c4ccncc4)c4ccccc34)cc21 (centres undefined) | -0.88 |
| C=CC[C@H](NC(=O)c1ccc(NS(=O)(=O)c2ccc3nc(N)[nH]c(=O)c3c2)cc1)C(=O)OCCCC | 1.67 |
| Fc1ccc2[nH]c(-c3ccc(-c4cccc(CN5CCCCC5)c4)cc3)nc2c1 | 1.72 |
| O=S(=O)(c1ccccc1OC(F)(F)F)C1CC2CCC(C1)N2S(=O)(=O)c1cccc(C(F)(F)F)c1 (centres undefined) | 0.73 |
| CN1CCCc2ccc(NC(=O)C=Cc3ccc(-c4ccc(F)cc4F)o3)cc2C1 | 2.73 |
| CCOc1ccc2ccccc2c1CNCCCCCCNCc1c(OCC)ccc2ccccc12 | 4.92 |
| CCS(=O)(=O)Nc1ccc2c(c1)/C(=C(/Nc1ccc(CN3CCCCC3)cc1)c1ccccc1)C(=O)N2 | 82 |
| Nc1ncc(-c2ccc(Cl)c(Cl)c2)c(N)n1 | 0.31 |
| O=C(NCCN1CCCC1)N1CCCN(c2ncnc3cc(-c4ccc(Cl)cc4)sc23)CC1 | 0.08 |
| Cc1nnc2c(NC(=O)NC3CCCC3)cc3cc(-c4ccc(CN5CCCCC5)cc4)ccc3n12 | 0.13 |
| O=C(/C=C/c1ccc(Cl)c(Cl)c1)NCCCCCN1CCC(NC(=O)Nc2cc(Cl)ccc2Cl)CC1 | 9.67 |
| CCN(CC)CCNc1ccnc2ccc3ccccc3c12 | 2.97 |
| Cc1cc(N(C)C2CCN(C)C2)nc(Nc2ccc(Cl)cc2)n1 (centres undefined) | 4.14 |
| CCOC(=O)c1cnc2c(OC)cc(OC)c(Cl)c2c1Nc1ccccc1 | 6.19 |
| FC(F)(F)Oc1ccc(-c2cnc3ccc(NCc4ccncc4)nn23)cc1 | -1.87 |
| CCOC(=O)c1cnc2c(C(F)(F)F)cccc2c1Nc1ccc(O)cc1 | 9.59 |
| OC(CNCc1cccc(Oc2ccc(Cl)cc2)c1)c1cccc(C(F)(F)F)c1 (centres undefined) | -0.71 |
| CCC(CC)C(CC(=O)NC(C)(C)CCc1ccccc1OC)Nc1ccc(C#N)c2ccccc12 (centres undefined) | 3.55 |
